Measured values: PubChem BioAssay AID1159580 (chemical genetic matrix, 2015)
Values joined by “and” are separate entries in the source; they are usually repeats but may differ in a detail not shown here. Identical values can stand only once. Screen size: about 5,500 compounds; about 2,000 (36%) were called active. Roughly 18% stayed inconclusive and do not appear here. No stated cut-off is given here; in the data, active means normalized growth mostly below about 0.91 (no sharp cut-off); inconclusive means no clear call, values can overlap the other calls; inactive means mostly above about 0.92. Some of the results follow.

Assay: chemical genetic growth profiling, strain panel (AID 1159580);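 further: tested at 20 µM; growth read once vehicle control cultures reached saturation at 30 °C; 1 = growth at the plate median or of vehicle wells; lower values mean less growth of the strain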
Settings: S. cerevisiae deletion strains, growth OD

Measured: normalized growth

NC1=NCCN1CC(=O)O
inactive: locus YAL013W, strain DEP1, active compounds read low 0.99 | locus YAL021C, strain ccr4, active compounds read low 1.02 | locus YAL026C, strain drs2, active compounds read low 1.02 | locus YAL030W, strain snc1, active compounds read low 1.03 | locus YBL061C, strain skt5, active compounds read low 1.01 | locus YBR009C, strain hhf1, active compounds read low 1 | locus YBR021W, strain FUR4, active compounds read low 1 | locus YBR023C, strain chs3, active compounds read low 1.01 | locus YBR171W, strain sec66, active compounds read low 1.01 | locus YBR229C, strain ROT2, active compounds read low 0.96 | locus YBR231C, strain swc5, active compounds read low 1.01 | locus YBR279W, strain paf1, active compounds read low 1.01 | locus YCL011C, strain gbp2, active compounds read low 1.04 | locus YCL016C, strain dcc1, active compounds read low 1.01 | locus YCL029C, strain bik1, active compounds read low 0.997 | locus YCL069W, strain vba3, active compounds read low 1.01 | locus YCR088W, strain abp1, active compounds read low 1.02 | locus YDL005C, strain med2, active compounds read low 1.01 | locus YDL035C, strain GPR1, active compounds read low 0.989 | locus YDL040C, strain nat1, active compounds read low 1.01 | locus YDL074C, strain BRE1, active compounds read low 0.924 | locus YDL101C, strain DUN1, active compounds read low 0.961 | locus YDL134C, strain PPH21, active compounds read low 1.01 | locus YDL185W, strain tfp1, active compounds read low 0.986 | locus YDL192W, strain arf1, active compounds read low 0.992 | locus YDR001C, strain nth1, active compounds read low 1.01 | locus YDR069C, strain doa4, active compounds read low 1.02 | locus YDR101C, strain arx1, active compounds read low 0.996 | locus YDR137W, strain rgp1, active compounds read low 1.04 | locus YDR150W, strain NUM1, active compounds read low 0.986 | locus YDR159W, strain sac3, active compounds read low 0.958 | locus YDR162C, strain NBP2, active compounds read low 0.99 | locus YDR195W, strain ref2 1.02 | locus YDR297W, strain sur2, active compounds read low 1 | locus YDR318W, strain mcm21, active compounds read low 0.995 | locus YDR334W, strain swr1, active compounds read low 1.01 | locus YDR335W, strain msn5, active compounds read low 1.01 | locus YDR388W, active compounds read low 0.989 | locus YDR392W, strain spt3, active compounds read low 0.86 | locus YDR502C, strain sam2, active compounds read low 0.988 | locus YEL003W, strain gim4, active compounds read low 0.996 | locus YEL037C, strain rad23, active compounds read low 1.02 | locus YEL061C, strain CIN8 (second series), active compounds read low 1.03 | locus YEL061C, strain CIN8, active compounds read low 0.981 | locus YER015W, strain faa2, active compounds read low 1.02 | locus YER016W, strain bim1, active compounds read low 1.03 | locus YER110C, active compounds read low 0.988 | locus YER111C, strain swi4, active compounds read low 1.03 | locus YER155C, strain BEM2 (second series), active compounds read low 0.911 | locus YER155C, strain BEM2, active compounds read low 1 | locus YER167W, strain BCK2, active compounds read low 0.984 | locus YFR010W, strain ubp6, active compounds read low 1.01 | locus YGL078C, strain dbp3, active compounds read low 0.997 | locus YGL086W, strain mad1, active compounds read low 0.98 | locus YGL167C, strain pmr1, active compounds read low 1.01 | locus YGL173C, strain kem1, active compounds read low 1 | locus YGL227W, strain vid30, active compounds read low 1.04 | locus YGL240W, strain doc1, active compounds read low 1 | locus YGL248W, strain PDE1, active compounds read low 0.971 | locus YGL253W, strain hxk2, active compounds read low 1.01 | locus YGR135W, strain pre9, active compounds read low 1.01 | locus YGR229C, strain SMI1, active compounds read low 1.02 | locus YGR252W, strain gcn5, active compounds read low 1.01 | locus YHR013C, strain ard1, active compounds read low 0.996 | locus YHR027C, strain rpn1, active compounds read low 1.02 | locus YHR030C, strain SLT2, active compounds read low 0.998 and 0.992 | locus YHR079C, strain IRE1 (second series), active compounds read low 0.997 | locus YHR079C, strain IRE1, active compounds read low 0.992 | locus YHR094C, strain hxt1, active compounds read low 0.995 | locus YHR129C, strain ARP1, active compounds read low 0.999 | locus YHR142W, strain chs7, active compounds read low 0.992 | locus YHR200W, strain rpn10, active compounds read low 0.99 | locus YIL066C, strain RNR3, active compounds read low 0.966 | locus YIL073C, strain SPO22, active compounds read low 1.07 | locus YIL125W, strain kgd1, active compounds read low 0.984 | locus YIR030C, strain dcg1, active compounds read low 0.994 | locus YJL092W, strain hpr5, active compounds read low 1.01 | locus YJL095W, strain BCK1 (second series), active compounds read low 1.02 | locus YJL095W, strain BCK1, active compounds read low 0.969 and 0.972 | locus YJL115W, strain asf1, active compounds read low 1.02 | locus YJL129C, strain trk1, active compounds read low 1 | locus YJL134W, strain LCB3, active compounds read low 0.988 | locus YJL154C, strain vps35, active compounds read low 1.02 | locus YJL164C, strain tpk1, active compounds read low 0.986 | locus YJL166W, strain qcr8, active compounds read low 1 | locus YJL168C, strain set2, active compounds read low 0.989 | locus YJL187C, strain SWE1 (second series), active compounds read low 0.964 | locus YJL187C, strain SWE1, active compounds read low 1
